Results on six compounds are retold here after PubChem BioAssay (Tox21).

A number with no mark means an inactive call. Records with an inconclusive call do not appear. Calls of active or inactive are those of the source. Unless noted, the call rests on the fitted dose curve.

Assay [1] can be described thus: Nuclear factor erythroid 2-related factor 2/antioxidant responsive element (Nrf2/ARE) small molecule agonists: qHTS cell viability counter screen in human keratinocytes (AID 1919968; active means well fitted curve in the direction sought with a large enough effect in the repeat runs; an effect the other way counts as inactive or inconclusive; further: nearly all actives have a fitted effect of over 55% in size; further: potency means the concentration at half of the fitted maximal effect). In short, it runs like this:
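Seed 1,500 KeratinoSens cells per well, then incubate 5 h at 37 C/5% CO2. Add compounds in DMSO and incubate 23 h. Add CellTiter-Fluor, wait 1 h and read fluorescence.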

Assay [2] addresses KiSS-1 receptor (Homo sapiens) (UniProt Q969F8). Put plainly: Human kisspeptin (KISS1R) small molecule agonists, calcium flux assay in KISS1R-HEK293 cells (AID 1920064; active means well fitted curve in the direction sought with a large enough effect in the repeat runs; an effect the other way counts as inactive or inconclusive). In short, it runs like this: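 Cells plated and incubated 18 h; dye added, 1 h at 37 C; compounds in DMSO pinned in; signal read at 480/540 nm every second for 3 min. Each compound tested at 15 concentrations in triplicate.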

Assay [3] is described as follows: G protein-coupled receptor (GPCR) small molecule agonists, calcium flux assay: HEK293 wild type cell line counter screen (AID 1920065). In short, it runs like this: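 Counter-screen of the Tox21 10K library for non-specific calcium release: dye-loaded cells received compounds in DMSO and were monitored by kinetic fluorescence (480/540 nm, 3 min). Fifteen concentrations, run in triplicate.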

A short description of assay [4]: p53 small molecule agonists, cell-based qHTS assay with human liver microsomes (AID 1963577). Summed up: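 In this qHTS, p53 response-element beta-lactamase cells receive test compound together with a microsome/NADPH activating system (0.5 mg/mL final each) and are incubated 16 h at 37 C before LiveBLAzer fluorescence detection.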
A short description of assay [5]: p53 small molecule agonists, cell-based qHTS assay with rat liver microsomes (AID 1963578). In short, it runs like this:
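Agonist mode in p53RE-bla reporter cells, with compounds co-incubated 16 h at 37 C alongside 0.5 mg/mL rat liver microsomes and 0.5 mg/mL NADPH (final), followed by a 2 h LiveBLAzer detection step.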

Assay [6] is described as follows: p53 small molecule agonists, cell-based qHTS assay with human liver microsomes: qHTS cell viability counter screen (AID 1963579). Further: nearly all actives have a fitted effect of over 45% in size. Summed up:
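Metabolically activated exposure: compounds, human liver microsomes and NADPH (0.5 mg/mL final apiece) were added to p53RE-bla cells seeded 5 h earlier, left 16 h at 37 C, and then assessed for viability by CellTiter-Glo luminescence.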

A short description of assay [7]: p53 small molecule agonists, cell-based qHTS assay with rat liver microsomes: qHTS cell viability counter screen (AID 1963580). Further: nearly all actives have a fitted effect of over 45% in size. Summed up:
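Viability is assessed in parallel with the p53 reporter read: HCT-116 p53RE-bla cells receive compounds plus rat microsomes and NADPH (0.5 mg/mL final apiece), incubate 16 h at 37 C, and then CellTiter-Glo luminescence is recorded.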

Assay [8] in a line: p53 small molecule agonists, cell-based qHTS assay: qHTS cell viability counter screen (AID 1963581). Further: nearly all actives have a fitted effect of over 45% in size. In short, it runs like this:
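Cells: HCT-116 with p53 response element-driven beta-lactamase. Treatment: 16 h, 37 C, compounds in DMSO. Read: CellTiter-Glo luminescence after 30 min RT.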

In assay [9] the target is 5-hydroxytryptamine receptor 2A (Homo sapiens) (UniProt P28223). Kind of assay: 5-hydroxytryptamine receptor 2A (HTR2A) small molecule antagonists, cell-based qHTS assay (AID 1963586). Further: nearly all actives have a fitted effect of over 45% in size. Further: potency means the concentration at half of the fitted maximal effect. Summed up: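 Antagonist-mode intracellular calcium assay: DOI (4 nM) added after 5 min compound pre-incubation at room temperature to dye-loaded HTR2A-CHO cells. Fluorescence followed for 3 min, sampled every second.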

For assay [10] the target is unchanged. Kind of assay: 5-hydroxytryptamine receptor 2A (HTR2A) small molecule agonists, cell-based qHTS assay (AID 1963587). Further: nearly all actives have a fitted effect of over 30% in size. Further: potency means the concentration at half of the fitted maximal effect. Summed up: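 CHO cells stably expressing human HTR2A, plated 18 h, loaded with calcium dye 1 h at 37 C. Agonist mode: compounds added and intracellular calcium fluorescence recorded kinetically for 2 min at 1 sec intervals.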
For assay [11], the target named is Muscarinic acetylcholine receptor M1 (Homo sapiens) (UniProt P11229). Kind of assay: Cholinergic receptor muscarinic 1 (CHRM1) small molecule antagonists, cell-based qHTS assay (AID 1963588). Further: nearly all actives have a fitted effect of over 40% in size. In short, it runs like this: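 CHRM1-CHO calcium-flux assay, antagonist mode. Cells were seeded 18 h, dye-loaded 1 h at 37 C and given compound for 5 min at RT, then acetylcholine was added at 50nM. FDSS fluorescence was read 3 min; 15 concentrations, three runs.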

Assay [12] in a line: cAMP Responsive Elements (CRE) small molecule agonists, cell-based qHTS assay (AID 1963590). Summed up: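 Agonist mode qHTS in CRE-bla HEK 293T cells: compounds dosed from DMSO for 3 h at 37 C/5% CO2, followed by LiveBLAzer B/G FRET substrate for 2 h at room temperature.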
The nature of assay [13]: cAMP Responsive Elements (CRE) small molecule antagonists, cell-based qHTS assay (AID 1963591; active means well fitted inhibition curve with a large enough effect in the signal ratio in the repeat runs, not every such curve was filed as active; the % refers to the signal ratio). In short, it runs like this:
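Antagonist mode: test compounds are co-incubated with the adenylyl cyclase activator NKH477 (0.25 uM final) on CRE-bla HEK293T cells for 3 h at 37 °C, followed by LiveBLAzer substrate loading.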

In assay [14] the target is Beta-2 adrenergic receptor (Homo sapiens) (UniProt P07550). Put plainly: Adrenergic beta2 receptor (ADRB2) small molecule antagonists, cell-based qHTS assay (AID 1963592). Further: series mostly up to about 92 µM; nearly all actives have a fitted effect of over 50% in size. Summed up: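 Cells (CHO, stable ADRB2 overexpression) incubated 18-20hr at 37C; compounds added from DMSO; agonist mix (1nM isoproterenol, 100uM IBMX, 25uM Ro-20-1724) added; 0.5hr RT; d2-cAMP and anti-cAMP-cryptate added; 1hr RT; 665/615 nm read.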

For assay [15] the target is unchanged. Kind of assay: Adrenergic beta2 receptor (ADRB2) small molecule agonists, cell-based qHTS assay (AID 1963593).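 Further: CHO cells stably overexpressing human ADRB2.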 Summed up:
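CHO cells stably over-expressing ADRB2 were plated overnight at 37C, then dosed with compounds plus a stimulation mix containing 100uM IBMX and 25uM Ro-20-1724 for 0.5hr at room temperature. cAMP was measured by HTRF competition, 1hr.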

Assay [16] concerns the target D(2) dopamine receptor (Homo sapiens) (UniProt P14416). Put plainly: Dopamine D2 receptor (DRD2) small molecule antagonists, cell-based qHTS assay (AID 1963595; active means well fitted inhibition curve with a large enough effect in the signal ratio in the repeat runs, with a control signal flat; the % refers to the signal ratio). In short, it runs like this: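 Stable D2 receptor HEK293 line, 24 h after seeding. Compound preincubated 10 min, then quinpirole (12 nM) with forskolin analogue NKH477 (200 nM), 30 min, room temperature. Detection by time-resolved FRET of cAMP.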

The nature of assay [17]: p53 small molecule agonists, cell-based qHTS assay (AID 1963582; active means well fitted activation curve with a large enough effect in the signal ratio in the repeat runs, not every such curve was filed as active; the % refers to the signal ratio; further: potency means the concentration at half of the fitted maximal effect). Summed up: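 Quantitative HTS in p53RE-bla cells: after a 5 h settling period, compounds delivered in DMSO were left on cells for 16 h at 37 C, and reporter induction was measured as fluorescence following 2 h substrate loading.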
In assay [18] the target is D(2) dopamine receptor (Homo sapiens) (UniProt P14416). Put plainly: Dopamine D2 receptor (DRD2) small molecule agonists, cell-based qHTS assay (AID 1963594). Further: nearly all actives have a fitted effect of over 35% in size. Summed up:
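HEK293 cells stably expressing human DRD2, pre-treated with PDE inhibitor Ro20-1724 (0.1 mM final) and compound 10 min at room temperature, then stimulated with NKH477 (200nM […]) for 30 min. cAMP read by HTRF (665/620 nm).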

The target in assay [19] is Muscarinic acetylcholine receptor M1 (Homo sapiens) (UniProt P11229). Kind of assay: Cholinergic receptor muscarinic 1 (CHRM1) small molecule agonists, cell-based qHTS assay (AID 1963589). Further: nearly all actives have a fitted effect of over 35% in size. Summed up:
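Agonist-mode qHTS in CHO cells stably carrying human muscarinic M1. Intracellular calcium is tracked by fluorescence every second after compound transfer; each compound runs at 15 concentrations in three independent runs.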

For assay [20], the target named is Gonadotropin-releasing hormone receptor (Homo sapiens) (UniProt P30968). Kind of assay: Human gonadotropin-releasing hormone receptor (GnRHR) small molecule agonists, calcium flux assay in GnRHR-HEK293 cells (AID 1920063). Further: nearly all actives have a fitted effect of over 35% in size. In short, it runs like this:
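Cells: HEK293 stably expressing human GnRHR. Steps: overnight (18 h) culture, 1 h calcium dye loading at 37 C, compound addition, kinetic fluorescence read at 480/540 nm. Each compound tested at 15 concentrations in triplicate.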

Chain of KiSS-1 receptor (Homo sapiens) (Q969F8 whole entry, looked up): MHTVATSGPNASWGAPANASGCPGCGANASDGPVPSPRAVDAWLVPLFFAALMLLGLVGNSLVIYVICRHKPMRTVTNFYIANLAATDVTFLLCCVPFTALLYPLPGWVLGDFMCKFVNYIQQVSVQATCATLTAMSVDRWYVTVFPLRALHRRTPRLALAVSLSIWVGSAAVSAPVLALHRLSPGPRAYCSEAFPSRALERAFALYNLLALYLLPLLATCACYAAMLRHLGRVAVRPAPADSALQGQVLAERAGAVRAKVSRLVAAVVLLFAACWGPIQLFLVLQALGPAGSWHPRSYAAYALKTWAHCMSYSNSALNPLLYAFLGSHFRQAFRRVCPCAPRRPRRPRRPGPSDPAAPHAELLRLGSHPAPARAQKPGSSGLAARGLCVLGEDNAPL
Chain of 5-hydroxytryptamine receptor 2A (Homo sapiens) (P28223 whole entry, looked up): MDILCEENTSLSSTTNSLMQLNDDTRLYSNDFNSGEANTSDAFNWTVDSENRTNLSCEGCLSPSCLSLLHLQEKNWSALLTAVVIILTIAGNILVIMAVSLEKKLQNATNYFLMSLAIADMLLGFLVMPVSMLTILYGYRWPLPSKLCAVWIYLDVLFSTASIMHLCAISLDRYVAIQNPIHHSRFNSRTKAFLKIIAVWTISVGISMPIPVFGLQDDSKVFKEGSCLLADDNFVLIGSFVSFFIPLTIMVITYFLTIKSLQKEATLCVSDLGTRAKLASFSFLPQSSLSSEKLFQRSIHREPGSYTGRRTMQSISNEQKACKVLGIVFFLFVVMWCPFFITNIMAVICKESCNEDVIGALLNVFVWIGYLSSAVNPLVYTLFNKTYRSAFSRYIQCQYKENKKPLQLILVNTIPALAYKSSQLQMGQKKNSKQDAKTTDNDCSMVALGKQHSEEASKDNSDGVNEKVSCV
Chain of Beta-2 adrenergic receptor (Homo sapiens) (P07550 whole entry, looked up): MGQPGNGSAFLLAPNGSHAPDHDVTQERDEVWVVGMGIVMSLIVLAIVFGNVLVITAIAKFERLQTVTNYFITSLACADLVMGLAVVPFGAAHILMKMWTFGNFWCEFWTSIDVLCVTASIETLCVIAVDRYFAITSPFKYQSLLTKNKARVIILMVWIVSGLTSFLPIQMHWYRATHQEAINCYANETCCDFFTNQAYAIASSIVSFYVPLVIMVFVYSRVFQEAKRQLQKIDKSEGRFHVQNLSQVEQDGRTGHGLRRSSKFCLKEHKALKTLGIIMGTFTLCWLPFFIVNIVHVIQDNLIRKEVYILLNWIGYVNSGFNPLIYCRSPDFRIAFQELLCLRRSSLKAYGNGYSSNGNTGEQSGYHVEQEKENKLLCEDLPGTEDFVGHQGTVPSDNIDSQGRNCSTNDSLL
Chain of D(2) dopamine receptor (Homo sapiens) (P14416 whole entry, looked up): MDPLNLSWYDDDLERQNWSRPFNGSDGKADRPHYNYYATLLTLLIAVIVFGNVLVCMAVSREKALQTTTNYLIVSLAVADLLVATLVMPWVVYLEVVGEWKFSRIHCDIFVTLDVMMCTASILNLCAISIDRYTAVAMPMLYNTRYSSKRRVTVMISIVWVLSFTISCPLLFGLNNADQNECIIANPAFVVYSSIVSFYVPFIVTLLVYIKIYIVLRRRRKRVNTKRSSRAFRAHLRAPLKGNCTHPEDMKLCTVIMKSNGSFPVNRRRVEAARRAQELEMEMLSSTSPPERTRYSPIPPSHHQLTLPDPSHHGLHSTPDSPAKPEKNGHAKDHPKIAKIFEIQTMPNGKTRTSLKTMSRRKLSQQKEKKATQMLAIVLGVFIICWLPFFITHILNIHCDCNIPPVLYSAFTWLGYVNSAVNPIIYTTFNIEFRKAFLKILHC
Chain of Muscarinic acetylcholine receptor M1 (Homo sapiens) (P11229 whole entry, looked up): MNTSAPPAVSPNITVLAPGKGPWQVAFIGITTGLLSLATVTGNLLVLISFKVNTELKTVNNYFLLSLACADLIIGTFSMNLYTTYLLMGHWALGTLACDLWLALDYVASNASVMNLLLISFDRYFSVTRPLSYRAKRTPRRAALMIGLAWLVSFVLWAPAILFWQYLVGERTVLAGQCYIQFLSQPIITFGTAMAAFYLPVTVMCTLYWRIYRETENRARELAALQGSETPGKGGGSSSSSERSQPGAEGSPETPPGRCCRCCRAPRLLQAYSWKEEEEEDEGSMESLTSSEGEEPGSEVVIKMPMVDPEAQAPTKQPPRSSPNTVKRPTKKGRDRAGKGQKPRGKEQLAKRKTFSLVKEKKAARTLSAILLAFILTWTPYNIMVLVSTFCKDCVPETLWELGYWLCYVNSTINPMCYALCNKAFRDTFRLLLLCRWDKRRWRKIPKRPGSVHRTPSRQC
Chain of Gonadotropin-releasing hormone receptor (Homo sapiens) (P30968 whole entry, looked up): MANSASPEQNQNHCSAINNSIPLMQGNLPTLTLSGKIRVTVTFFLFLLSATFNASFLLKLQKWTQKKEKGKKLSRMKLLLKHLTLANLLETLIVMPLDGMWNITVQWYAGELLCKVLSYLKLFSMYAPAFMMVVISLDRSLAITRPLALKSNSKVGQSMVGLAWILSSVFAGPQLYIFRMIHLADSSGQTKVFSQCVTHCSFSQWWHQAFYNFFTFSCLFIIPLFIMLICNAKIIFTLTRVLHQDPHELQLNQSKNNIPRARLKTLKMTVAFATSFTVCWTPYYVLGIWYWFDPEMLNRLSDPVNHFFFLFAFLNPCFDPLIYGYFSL

As to `CN/C(=N\[N+](=O)[O-])NCC1CCOC1` (stereo not drawn), the Potency result in assay [1], in assay [2], in assay [3], in assay [4], in assay [5] and in [6] was “inactive” in each case. The Potency result in assay [7], in assay [8], in [9], in assay [10], in assay [11] and in [12] was “inactive” in each case. In addition, the Potency entry in [13], in assay [14], in assay [15] and in [16] was “inactive” each time.

Take `C[C@@H]1CC[C@H]2[C@@H](C)C(=O)O[C@@H]3O[C@@]4(C)CC[C@@H]1[C@]32OO4`: the Potency result in assay [1], in [2], in [3], in assay [4], in assay [5] and in assay [6] was “inactive” each time. The Potency entry in [7], in [8], in assay [17], in assay [12], in assay [13] and in assay [14] was “inactive” each time. Besides, the Potency result in assay [15] and in assay [18] was “inactive” throughout.

As for `CCCCN(N=O)C(=N)N[N+](=O)[O-]`, the Potency entry in [1], in [2], in assay [3], in [4], in assay [5] and in [6] was “inactive” each time. Also, the Potency entry in assay [7], in [8], in assay [9], in assay [10], in assay [11] and in [19] was “inactive” throughout. For the same compound, the Potency entry in assay [13], in assay [14], in assay [18] and in [16] was “inactive” in each case. Also, the Potency in assay [17] was 37.1 µM (active).

As to `CC(=O)[O-].CC(=O)[O-].O.O.[Cd+2]`, the Potency in assay [1] is 42.7 µM (active); in assay [10], 27.2 µM (active). For the same compound, the Potency result in [2], in [3], in assay [6], in [7], in assay [9] and in [11] was “inactive” throughout. In addition, the Potency result in assay [19], in assay [12], in assay [14], in [15], in assay [18] and in [16] was “inactive” in each case.

In the case of `CCCCC/C=C\C/C=C\C/C=C\C/C=C\CCCC(=O)NCC(=O)O`, the Potency result in [1], in assay [20], in [3], in [5], in [6] and in assay [7] was “inactive” throughout. For the same compound, the Potency entry in [11], in assay [19], in [14] and in [15] was “inactive” throughout. In addition, the Potency in assay [9] is 14.5 µM (active).

With `Clc1ccc2ccccc2c1`, the Potency result in assay [1], in assay [20], in assay [4], in assay [5], in assay [6] and in assay [7] was “inactive” in each case. For the same compound, the Potency result in assay [8], in assay [17], in [9], in assay [10], in assay [11] and in assay [19] was “inactive” each time. In addition, the Potency result in assay [12], in assay [13], in [14] and in assay [18] was “inactive” each time.
